# Measured values as given in PubChem BioAssay.
# Active and inactive are the calls of the source. Unless noted, the rule behind the calls is not given here.
# Tests used:
# [1] = A549 cell viability effects, profiling panel, calcein-AM fluorescence, 48 h, basal (AID 1162); details: higher = more signal; note: test concentration not given here
# [2] = adipocyte viability effects, profiling panel, cell-based, 3T3-L1 adipocytes, calcein-AM fluorescence, 48 h, basal (AID 1163); details: 3T3-L1 adipocytes viability, higher = more signal; note: test concentration not given here
# [3] = HepG2 cell viability effects, profiling panel, calcein-AM fluorescence, 48 h, basal (AID 1164); details: higher = more signal; note: test concentration not given here
# [4] = MM1S cell viability effects, profiling panel, calcein-AM fluorescence, 48 h, basal (AID 1165); details: higher = more signal;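 note: viability of MM1S multiple myeloma cells under basal unstimulated conditions; test concentration not given here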
# [5] = basal RPMI8226 viability, no added stimulus, profiling panel, cell-based, calcein-AM fluorescence, 48 h, PK04 Diversity Set (AID 1166); details: RPMI8226 myeloma viability, higher = more signal;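 note: cells grown under basal conditions without added stimulus; test concentration not given here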
# [6] = basal HepG2 mitochondrial membrane potential changes, profiling panel, cell-based, JC-1 fluorescence, 24 h, 100 nL compound (AID 1167); details: higher = more signal; note: test concentration not given here
# [7] = basal 3T3-L1 adipocyte mitochondrial potential changes, profiling panel, cell-based, JC-1 fluorescence, 3T3-L1 adipocytes, 24 h, 100 nL compound (AID 1168); details: JC-1 mitochondrial fluorescence, higher = more signal, called active from +8 up or from −8 down; note: test concentration not given here
# [8] = basal RPMI8226 mitochondrial membrane potential changes, profiling panel, cell-based, JC-1 fluorescence, 24 h, 100 nL compound (AID 1169); details: RPMI8226 myeloma, JC-1 mitochondrial potential fluorescence, higher = more signal; note: test concentration not given here
# [9] = basal MM1S mitochondrial membrane potential changes, profiling panel, cell-based, JC-1 fluorescence, 24 h, 100 nL compound (AID 1170); details: higher = more signal; note: test concentration not given here
# [10] = A549 lung cancer cell viability effects, profiling panel, resazurin fluorescence, 24 h, PK04 Diversity Set (AID 1171); details: higher = more signal, called active from +8 up or from −8 down; note: test concentration not given here
# [11] = HepG2 liver cancer cell viability effects, profiling panel, resazurin fluorescence, 24 h, PK04 Diversity Set (AID 1172); details: higher = more signal; note: test concentration not given here
# [12] = basal S. cerevisiae growth modulation, no modifier, primary screen, OD600, strain BY4716, 24 h, basal condition (AID 1173); details: OD600, 24 h, higher = more signal, called active from +8 up or from −8 down
# [13] = MM1S myeloma cell viability, profiling panel, resazurin fluorescence, basal, 24 h, PK04 Diversity Set (AID 1174); details: higher = more signal, called active from +8 up or from −8 down;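 note: MM1S multiple myeloma cell line; test concentration not given here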
# [14] = target: Dihydroorotate dehydrogenase (quinone), mitochondrial (Plasmodium falciparum (isolate 3D7)) (UniProt Q08210); assay: PfDHODH enzyme inhibitors, primary screen, biochemical, C-terminal His tag, absorbance 600 nm (AID 1175); details: DCIP absorbance 600 nm, higher = more signal, called active from +8 up or from −8 down;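 note: recombinant parasite enzyme with a five histidine tag at its C terminus; test concentration not given here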
# [15] = P. aeruginosa biofilm formation inhibitors, primary screen, strain PAO1, LB-PBS medium, absorbance 600 nm (AID 1176); note: test concentration not given here; details: P. aeruginosa PAO1 growth/biofilm, A600, 12 h; higher = more signal
# [16] = S. cerevisiae RM11-1a growth modifiers, primary screen, strain RM11-1a, OD600, basal, 24 h (AID 1177); details: OD600, 24 h, higher = more signal, called active from +8 up or from −8 down;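 note: cultures grown under basal conditions with no added stressor; test concentration not given here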
# [17] = E. coli acrAB mutant growth effects, primary screen, E. coli filamentation inducers, strain DRC39, OD650, 24 h (AID 1178); details: higher = more signal, called active from +8 up or from −8 down;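 note: growth measured as culture turbidity by optical density at 650 nm; test concentration not given here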
# [18] = E. coli acrAB mutant growth effects, primary screen, E. coli filamentation inducers, strain DRC39, OD650, 48 h (AID 1179);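 note: screen aims at cell division blockers that make cells filament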; details: E. coli DRC39 delta-acrAB growth, higher = more signal, called active from +8 up or from −8 down
# [19] = RPMI8226 myeloma cell viability, profiling panel, resazurin fluorescence, basal, 24 h, PK04 Diversity Set (AID 1180); details: higher = more signal;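 note: RPMI8826 multiple myeloma cell line at 5000 cells per well; test concentration not given here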
# [20] = target: E3 ubiquitin-protein ligase XIAP (Homo sapiens) (UniProt P98170); assay: XIAP binders, primary screen, biophysical, small-molecule microarray, fluorescence 635 nm (AID 1181); details: small-molecule microarray binding, higher = more signal;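 note: score merges 667 nm emission and signal to noise over triplicate slides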
# Sequence of E3 ubiquitin-protein ligase XIAP (Homo sapiens) (P98170 whole entry, looked up): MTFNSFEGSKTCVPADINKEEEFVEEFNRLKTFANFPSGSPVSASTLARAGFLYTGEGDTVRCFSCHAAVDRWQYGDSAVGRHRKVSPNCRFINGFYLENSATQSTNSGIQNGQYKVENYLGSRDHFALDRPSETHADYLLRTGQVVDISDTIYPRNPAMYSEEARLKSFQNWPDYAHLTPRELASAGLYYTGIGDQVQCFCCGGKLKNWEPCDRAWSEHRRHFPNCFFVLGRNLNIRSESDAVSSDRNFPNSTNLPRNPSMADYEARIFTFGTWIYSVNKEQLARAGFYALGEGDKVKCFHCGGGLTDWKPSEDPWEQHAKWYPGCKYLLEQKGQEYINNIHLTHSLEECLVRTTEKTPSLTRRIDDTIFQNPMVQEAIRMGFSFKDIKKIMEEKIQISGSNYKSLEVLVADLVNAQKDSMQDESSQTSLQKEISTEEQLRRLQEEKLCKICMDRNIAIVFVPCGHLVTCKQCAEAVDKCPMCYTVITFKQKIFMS
# Sequence of Dihydroorotate dehydrogenase (quinone), mitochondrial (Plasmodium falciparum (isolate 3D7)) (Q08210 whole entry, looked up): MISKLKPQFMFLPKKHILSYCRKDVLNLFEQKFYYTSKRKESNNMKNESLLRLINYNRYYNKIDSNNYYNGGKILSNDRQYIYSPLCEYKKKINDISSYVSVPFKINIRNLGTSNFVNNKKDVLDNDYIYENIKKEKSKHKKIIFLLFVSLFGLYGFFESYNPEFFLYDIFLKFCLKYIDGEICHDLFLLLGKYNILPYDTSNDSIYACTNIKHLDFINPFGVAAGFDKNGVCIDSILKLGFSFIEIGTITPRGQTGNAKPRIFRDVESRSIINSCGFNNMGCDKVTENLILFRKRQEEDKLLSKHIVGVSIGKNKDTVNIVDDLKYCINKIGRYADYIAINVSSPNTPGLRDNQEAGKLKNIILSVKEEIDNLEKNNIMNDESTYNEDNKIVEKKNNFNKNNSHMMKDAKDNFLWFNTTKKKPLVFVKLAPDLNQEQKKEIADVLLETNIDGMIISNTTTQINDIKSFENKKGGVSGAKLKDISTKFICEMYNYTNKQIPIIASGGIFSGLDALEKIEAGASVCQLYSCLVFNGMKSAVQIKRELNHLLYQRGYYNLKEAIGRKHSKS
Structure (SMILES),z-score [1],z-score [2],z-score [3],z-score [4],z-score [5],z-score [6],z-score [7],z-score [8],z-score [9],z-score [10],z-score [11],z-score [12],z-score [13],composite z-score [14],z-score [15],z-score [16],z-score [17],z-score [18],z-score [19],composite z-score [20]
O=C1c2ccccc2[C@@]2(Cc3ccccc3N(Cc3ccccc3)C2=O)[C@H](c2ccc(CO)cc2)N1Cc1ccccc1C(F)(F)F,0.74,1,1.22,0.166,0.816,1.28,0.084 (inactive),-0.0385,0.29,-1.16 (inactive),-0.897,-0.614 (inactive),-1.28 (inactive),-4.41 (inactive),0.127 (inactive),0.349 (inactive),0.225 (inactive),0.429 (inactive),-0.59,-0.148
NC(=O)NCC#Cc1ccc2c(c1)[C@]1(C(=O)N2)[C@H](c2ccc(O)cc2)N2[C@H](c3ccccc3)[C@H](c3ccccc3)OC(=O)[C@H]2[C@@H]1C(=O)N1CCN(c2ncccn2)CC1,0.719,0.464,-1.08,0.252,0.719,-1.83,-0.197 (inactive),0.591,1.06,0.956 (inactive),-0.271,0.244 (inactive),0.965 (inactive),-0.154 (inactive),1.18 (inactive),0.517 (inactive),0.247 (inactive),0.0093 (inactive),1.24,-0.0004
C=CCOC(=O)[C@@H]1[C@H]2C(=O)O[C@H](c3ccccc3)[C@H](c3ccccc3)N2[C@H](c2ccc(OCCOC(=O)[C@H]3C[C@H]4C(=O)N[C@@H](CC(C)C)C(=O)N4[C@H]3c3cccc(OCCO)c3)cc2)[C@@]12C(=O)Nc1ccc(I)cc12,0.704,1.54,-0.533,-0.727,-1.34,-1.91,1.59 (inactive),-0.946,-1.2,-0.304 (inactive),-0.525,-0.195 (inactive),-0.77 (inactive),1.64 (inactive),3.38 (inactive),1.58 (inactive),-0.111 (inactive),-1.14 (inactive),-0.747,-0.0876
C=CCN1Cc2ccccc2C[C@@]2(COC(c3ccc(OCCCO)cc3)=N2)C1=O,0.386,0.72,0.741,-3.59,-2.52,1.32,0.94 (inactive),-0.988,-2.19,-1.56 (inactive),0.344,-2.27 (inactive),-8.12 (active),-0.993 (inactive),-0.127 (inactive),1.04 (inactive),1.32 (inactive),1.14 (inactive),-4.61,0.236
CCCNC(=O)[C@@]1(C)c2ccccc2C(=O)N(Cc2cc(C(F)(F)F)cc(C(F)(F)F)c2)[C@H]1c1ccc(CO)cc1,-0.283,0.531,0.0751,0.341,-1.23,1.22,-0.161 (inactive),-0.0935,-0.643,1.27 (inactive),0.597,-0.991 (inactive),0.526 (inactive),-0.241 (inactive),0.882 (inactive),-0.563 (inactive),0.0099 (inactive),-0.161 (inactive),0.73,-0.212
CN(C)CCCN1C(=O)[C@@]2(c3ccc([N+](=O)[O-])cc3)CC(=O)N(C3CCCCC3)[C@@H]2c2ccc(CO)cc21,-0.397,0.962,-0.816,-0.0337,0.505,0.446,-0.274 (inactive),0.764,-0.725,0.572 (inactive),1.57,-1.28 (inactive),1.11 (inactive),-3.88 (inactive),-0.6 (inactive),-1.45 (inactive),0.244 (inactive),0.876 (inactive),1.12,-0.0374
COc1ccc([Si](C)(C)[C@H]2[C@H](CCO)O[C@@]3(C(=O)N(Cc4cccc(N5C(=O)c6cccc7cccc5c67)c4)c4ccccc43)[C@@H]2C)cc1,-1.02,0.894,-3.98,-2.97,-4.23,-0.139,1.49 (inactive),-1.02,-1.34,-2.92 (inactive),-2.42,1.18 (inactive),-4.22 (inactive),0.763 (inactive),1.51 (inactive),4.72 (inactive),0.0827 (inactive),-0.511 (inactive),-4.88,0.224
C=C[C@H](C)[C@H](O)c1ccc(OCCO)cc1,-0.001,0.557,-0.548,1.17,-0.484,0.221,-0.721 (inactive),-0.238,-0.339,-0.276 (inactive),0.847,-1.4 (inactive),0.867 (inactive),0.257 (inactive),0.261 (inactive),0.349 (inactive),0.74 (inactive),0.715 (inactive),-1.9,-0.115
COCCCNC(=O)[C@@]1(C)c2ccccc2C(=O)N(Cc2ccccc2)[C@H]1c1ccc(CO)cc1,0.587,0.928,-0.0853,-0.174,-2.12,0.548,-1.39 (inactive),-0.648,-0.514,0.22 (inactive),-0.0127,-0.552 (inactive),0.392 (inactive),-0.121 (inactive),0.745 (inactive),-0.755 (inactive),-0.157 (inactive),-0.275 (inactive),-0.153,-0.0304
